Compounds without any hit were thinned out: in the full panel of roughly 83,000, 20% have a hit.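 Single-dose data. Exposure time 48 hours. Values below 10 considered active.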 Unmarked numbers belong to inactive results. Activity calls are given as the source filed them.
Each compound was assayed on SF-539 CNS (assay: NCI-60 one-dose screen, 48 h (100 = growth as untreated, 0 = no growth, -100 = all killed)). Details: 10 µM.
With O=C(Nc1ccc(I)cc1F)c1cc(-c2ccc(F)cc2F)ccc1O the growth was 0.0441% (active). Work on COc1cccc(/C=C2\N=C(C)N(CCc3ccc(S(N)(=O)=O)cc3)C2=O)c1 yielded a growth of 99.8%. In the case of CC1=C2C(=C[C@@](C)(COCOCCCl)[C@@H]2O)C(=O)[C@](C)(O)C12CC2, the growth is reported as -65% (active). With Nc1n[nH]c2cccc(C#Cc3cccc(NC(=O)Nc4cc(C(F)(F)F)cc(C(F)(F)F)c4)c3)c12 the growth was -73% (active). For O=C(N=Nc1c(O)[nH]c2ccc(Br)cc12)c1ccc2nc(-c3ccccc3)[nH]c2c1, the growth was -97.9% (active). For COc1cccc(-c2ccc(/C=N/NC(=O)c3[nH]c4ccc(Br)cc4c3-c3ccccc3)o2)c1, the growth was -67.7% (active). In the case of COc1cc2c(cc1OC)CN(CCCCOc1cc(O)c3c(=O)cc(-c4ccccc4)oc3c1)CC2, the growth is reported as 48.7%. In the case of COc1ccc(CCN2C(=O)/C(=C/c3csc(C#N)n3)SC2=S)cc1, the growth is reported as -17.3% (active). With N#Cc1c(NC(=O)c2ccc(C(O)(C(F)(F)F)C(F)(F)F)cc2)sc2c1CCC(=O)C2 the growth was -96.2% (active). For Cn1cc(-c2cc(N)n3nc(-c4c[nH]c5ccc(Br)cc45)cc3n2)c2cc(Br)cnc21, the growth was -97.6% (active). In the case of COc1ccccc1[C@H]1C(C(=O)c2ccc(Cl)cc2)C2(N[C@@H]1c1ccccc1)C(=O)Nc1ccccc12 (some centres not stated), the growth is reported as -60.8% (active). For CC(=O)Nc1ccc(-c2cn(-c3cccc(C(=O)Nc4cc(C(F)(F)F)cc(C(F)(F)F)c4)c3)nn2)cn1, the growth was -83.7% (active). With CCCCCCCCCCCCCCCCCCCC(=O)NCCc1c[nH]c2ccc(OC(=O)CCCC(=O)OCCOOCCOOCCOOCCOOCCOOCCOOCCOOCCOOCCOOCCOOCCOOCCOC)cc12 the growth was -32.9% (active). In the case of O=C1Nc2ccc(Cl)cc2/C1=C/c1cccc(OCc2ccccn2)c1, the growth is reported as -64.4% (active). CN1CCN(Cc2ccc(C(=O)Nc3cccc(Nc4ccc5cc(O)ccc5n4)c3)cc2C(F)(F)F)CC1 was tested, and the growth was -95.5% (active). Compound O=C(O)CCCCCCCCCCN1C(=O)/C(=C/c2cnc(-c3ccc(Cl)cc3)s2)SC1=S has a growth of 36.4%. Work on COc1ccc(NC(=O)Nc2ccc(OCC(=O)N=Nc3c(O)[nH]c4ccc([N+](=O)[O-])cc34)cc2)cc1 yielded a growth of 73.3%. In the case of C/C(=C\CC/C=C(\C)CC/C=C(\C)CC[C@@H](O)C(C)(C)O)CC/C=C(\C)CC[C@@H](O)C(C)(C)O, the growth is reported as 43%. CCOC(=O)C1NN(c2ccc(S(N)(=O)=O)cc2)c2nc3nc(-c4cccs4)cc(-c4cccs4)c3c(=O)n21 (configuration not stated) was tested, and the growth was 63.1%. Compound CN(CCF)c1ccc(/C=C/C(=O)c2ccc(N)cc2O)cc1 has a growth of 83.5%. Work on C=C1CCC2C3(C)COC(c4c(F)cccc4F)OC3CCC2(C)C1CC(O)C1=CCOC1=O (configuration not stated) yielded a growth of 57%. O=C(Nc1cccc(-c2cn(-c3ccc4oc(=O)ccc4c3)nn2)c1)Nc1cc(C(F)(F)F)cc(C(F)(F)F)c1 gave a growth of 19.1%. CN1CCCN(Cc2ccc(C(=O)Nc3cccc(Nc4ccc5cc(O)ccc5n4)c3)cc2C(F)(F)F)CC1 showed a growth of 41.8%. With N#Cc1c(NC(=O)c2ccc(C(F)(F)F)cc2C(F)(F)F)sc2c1CCC(=O)C2 the growth was -80.2% (active). Compound O=C(c1ccc(O)cc1)C1[C@H](c2ccccc2Br)[C@@H](c2ccccc2)NC12C(=O)Nc1ccc(Br)cc12 (some centres not stated) has a growth of 49.1%. COc1ccc(N2N=C(c3ccc4c(c3)OCCO4)CC2c2cccc(NC(=O)CCCNS(=O)(=O)c3ccc(F)cc3)c2)cc1 (configuration not stated) gave a growth of 77.7%. With C=C1CCC2C3(C)COC(c4ccccc4F)OC3CCC2(C)C1C/C=C1/C(=O)OCC1O (configuration not stated) the growth was -87.5% (active). O=C(Nc1nc2ccc([N+](=O)[O-])cc2s1)Nc1ccccc1I was tested, and the growth was -0.233% (active). Compound COc1ccc(-c2ccc(/C=N/NC(=O)c3[nH]c4ccc(Br)cc4c3-c3ccccc3)s2)cc1 has a growth of 71.7%. In the case of Brc1ccc(/C=N/Nc2ncnc3sc4c(c23)CCN(Cc2ccccc2)C4)cc1, the growth is reported as 71.4%. In the case of CC(=O)Nc1ccc(-n2cnc3cc(-c4ccc(O)cc4)ccc32)cc1C, the growth is reported as 41.5%. O=C(c1ccc(O)cc1)C1[C@H](c2ccc(Br)cc2)[C@@H](c2ccccc2)NC12C(=O)Nc1ccccc12 (some centres not stated) was tested, and the growth was 41.2%. Nc1nnc(-c2c[nH]c3ccc(F)cc23)c(-c2c[nH]c3ncccc23)n1 gave a growth of 30%. Work on CN1CCN(c2ccc(C(=O)/C=C/c3ccc(C#N)cc3)cc2)CC1 yielded a growth of 56.3%. Work on Cc1ccc(CSc2nc(-c3ccc(F)cc3)c(C#N)c(=O)[nH]2)cc1 yielded a growth of 101%. CCCCCCCCCCCCCCCCCCCC(=O)NCCc1c[nH]c2ccc(OC(=O)NOCCOCCOCCOCCOCCOCCOCCOCCOCCOCCOCCOCCOCCOCCOCCOCCOCCOCCOCCOCCOCCOCCOC)cc12 was tested, and the growth was -13.8% (active). In the case of Cc1ccc(/C(N)=N/c2sc(-c3ccccc3)nc2-c2ccccc2)cc1, the growth is reported as 79.7%.

Source: PubChem BioAssay (NCI)
